Screening data deposited in PubChem BioAssay by Center for Chemical Genomics, University of Michigan.
Many of the other results were omitted from the sample, so hits are more common in it than they were.
Dicer processing: inhibitors of Dicer pre-microRNA processing, primary screen, biochemical, cat-ELCCA, chemiluminescence; 47,000 tested, 6% active; z-score at 25 µM; cat-ELCCA pre-miR-21 Dicer processing; stronger effect = higher value; in the data active means z-score above about 3, passing the limit was not always enough;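 further: plate controls were vehicle for no effect and no enzyme for full effect; higher signal means more uncleaved substrate so more Dicer inhibition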
An asterisk follows results filed as active.

SMILES	Dicer processing
CC1CCN(c2nc3ccccc3nc2SCC(=O)NCC2CCCO2)CC1 (centres undefined)	1.6
CC(C)CCn1c(C2CC(=O)N(c3ccccc3)C2)nc2ccccc21 (centres undefined)	3.7*
COc1cccc(C2C3=C(Nc4c2c(=O)n(C)c(=O)n4C)c2ccccc2C3=O)c1 (centres undefined)	-1.4
Cn1c(=O)c2c(nc(NCC(O)c3ccccc3)n2C)n(C)c1=O (centres undefined)	0.2
Cc1c2c(=O)n(-c3ccccc3)[nH]c2cc(=O)n1Cc1ccc2c(c1)OCO2	-2
Cc1cc2ncc(-c3ccccc3)nc2cc1C	5.8*
Cn1c(-c2ccc(F)cc2)cnc1NCc1cc(Br)ccc1F	3.1*
CNC(=O)Nc1ccc(C(C)(C)C)cc1Cl	5.1*
O=C(CSc1nnc2c(n1)[nH]c1ccccc12)Nc1nc2ccccc2s1	5.4*
N#Cc1c2c(c(Nc3ccc(Cl)cc3)n3c1nc1ccccc13)CCC2	-1.5
CCOC(=O)NC(=S)Nc1ccc(C(C)(C)C)cc1Cl	2.7
Cc1ccc(S(=O)(=O)N2CCCC3(CCCCC3)C2)cc1	0.92
O=C(c1ccccc1)c1cccc(Cl)c1	-0.09
CCCCCc1ccc(C(=O)NN)cc1	-0.57
CCN(CC)c1ccc(C2C3=C(CC(C)(C)CC3=O)Nc3ncnn32)cc1 (centres undefined)	2.2
N#Cc1nn(-c2cccc(C(F)(F)F)c2)c(=O)[nH]c1=O	-2.5
Cn1c(=O)c2c(nc(N/N=C/c3cccc(O)c3)n2Cc2ccccc2Br)n(C)c1=O	3.4*
ON=C1c2cc(Br)ccc2-c2ccc(Br)cc21	-0.61
Cc1cc(NS(=O)(=O)N2CCCCC2)no1	-0.07
COC(=O)/C(C#N)=C/c1ccc(OC)c(OC)c1Cl	-0.27
Cc1c(O)c(Sc2ccccc2)c(=O)n(-c2ccccc2)c1-c1ccccc1	1.3
Nc1ccc2oc(-c3ccc(-c4nc5cc(N)ccc5o4)cc3)nc2c1	1.1
COc1ccc(C2CC(=O)C3=C(C2)Nc2ccccc2NC3c2coc3ccccc3c2=O)cc1 (centres undefined)	1.8
COc1cc(SC)ccc1C(=O)Nc1nc2ccc(S(C)(=O)=O)cc2s1	1.6
Cc1ccc(S(=O)(=O)Nc2nc3ccc(N)cc3s2)cc1	8*
SMILES	Dicer processing
N#Cc1c(N2C(=O)c3ccccc3C2=O)sc2c1CCCC2	-1.5
OCCCCCCN(Cn1nnc2ccccc21)Cn1nnc2ccccc21	0.54
CC1CC(=O)C2=C(C1)Nc1nc(C(F)(F)F)nn1C2c1ccccc1 (centres undefined)	5.2*
COc1cc(OC)cc(-c2nc(-c3ccc(C)nc3OC)no2)c1	1.5
C/S(=N/S(=O)(=O)c1ccccc1Cl)c1ccc(OC(=O)c2ccc(Cl)cc2)cc1 (centres undefined)	-0.95
N/C(=N\OS(=O)(=O)c1ccc(Cl)cc1)c1ccc(C(F)(F)F)cc1	-2.1
O=C(O)c1ccccc1NS(=O)(=O)c1ccc2c3c(cccc13)C(=O)S2	-0.85
S=c1[nH]nc(NC2CCCCC2)s1	0.77
COc1ccc(C2C(=O)c3ccccc3C2=O)cc1OC	1.4
COc1ccccc1C(C[N+](=O)[O-])c1c(N)n(C)c(=O)n(C)c1=O (centres undefined)	-1.7
C=CCOc1cccc(C(Nc2ccccn2)c2ccc3cccnc3c2O)c1 (centres undefined)	7.3
CS(=O)c1ccc(Oc2ccc(C(F)(F)F)cc2[N+](=O)[O-])cc1 (centres undefined)	0.25
C1CCN(c2nnnc3c2sc2nc(N4CCOCC4)c4c(c23)CCCC4)CC1	1.4
O=c1oc(-c2ccc(-c3ccccc3)cc2)nc2ccccc12	0.22
CC1(C)Cc2c(c(N3CCOCC3)nc3sc4c(=O)n(-c5ccc(Cl)cc5)cnc4c23)CO1	0.66
C=CCC1(O)CC(c2ccccc2)NC(c2ccccc2)C1CC (centres undefined)	2.6
CCCCCC(C)NC(=O)C1c2ccccc2Oc2ccccc21 (centres undefined)	-0.35
O=C1NS(=O)(=O)c2ccccc2S(=O)(=O)c2ccccc21	1.1
CC(C(Sc1ccccc1N)c1ccc(F)cc1)[N+](=O)[O-] (centres undefined)	-1.9
FC(F)(F)c1cc(Oc2ccccc2)c2cccc(Br)c2n1	-0.99
Cc1cc(NC(=O)C(Cl)(Cl)Cl)n(-c2ccccc2)n1	1.9
Nc1nc(/C=C/c2ccccc2O)nc(-c2ccccc2O)n1	8
Cc1ccccc1CSc1nc2c(c(=O)n(C)c(=O)n2C)n1C	5.2*
COCCOC(=O)C1=C(C)NC2=C(C(=O)CC(c3ccccc3)C2)C1c1ccccc1F (centres undefined)	8.1
Cc1ccc(CN2C(=O)CSC2c2ccc(C(C)C)cc2)cc1 (centres undefined)	1.2
SMILES	Dicer processing
O=C(COc1ccc(F)cc1)N(Cc1cccs1)C1CCS(=O)(=O)C1 (centres undefined)	1.4
CNC(=O)NC(=O)CSc1nnc(-c2ccccc2)o1	-0.63
CCOC(=O)C1=NOC2C(=O)N(c3ccc(OC)cc3)C(=O)C12 (centres undefined)	-0.1
Cc1ccc2[nH]c3c(N4CCCCC4)ncnc3c2c1	2.9
CC(C)(C)S(=O)(=O)/C(C#N)=C/N/N=C/c1ccccc1Cl	-2.1
Cc1cc(C)cc(NC(=O)Nc2nnc(C3CC3)s2)c1	-0.02
CC(C)c1cc(=O)c2c(=O)n(-c3ccccc3)[nH]c2[nH]1	-1.4
COc1cc(C2C(C(=O)OC(C)C)=C(C)NC3=C2C(=O)CCC3)ccc1O (centres undefined)	-0.99
COc1ccc(O)c(C2=NN3C(C2)c2cccc(OC)c2OC3c2ccc(OC)c(OC)c2)c1 (centres undefined)	0.64
COc1ccc(C2C(C(=O)OC(C)C)=C(C)NC3=C2C(=O)CC(C)(C)C3)cc1Br (centres undefined)	-0.74
O=c1[nH]c2ccccc2n1Cc1ccc(Cl)cc1	0.77
CC1(C)CCC(=O)N(c2ccc(OC(F)(F)F)cc2)C1=O	2
O=c1c(NC2CCCCC2)c(NC2CCCCC2)c1=O	5.9*
N#Cc1cc(NC(=O)c2ccc(F)cc2)c(=O)n2c1sc1ccccc12	0.63
COc1ccccc1-c1coc2cc(OCCc3ccccc3)ccc2c1=O	2
Clc1ccc2oc(-c3csc(-c4ccccc4)n3)cc2c1	-0.1
CC(C)c1ccc(NCN2C(=O)CCC2=O)cc1	3.7*
CCOC(=O)Cc1csc(NC(=O)Nc2cc(Cl)ccc2OC)n1	0.77
Cc1ccc(C2CC(C(F)(F)F)n3ncc(C(=O)NCc4c(C)nn(C)c4C)c3N2)cc1 (centres undefined)	0.35
O=[N+]([O-])/C=C/c1c(-c2ccc3ccccc3c2)[nH]c2ccccc12	1.1
CCOC(=O)CCSC1=NC(c2cccs2)C(C(=O)OCC)=C(C)N1 (centres undefined)	0.72
Cc1nnc(SCC(=O)Nc2ccc(F)c(F)c2)s1	2.4
Oc1ccccc1Nc1nc(NCc2ccco2)c2ccccc2n1	3.1*
Fc1ccccc1NC(=S)N/N=C/c1cccc2ccccc12	3.4*
O=C(c1ccc(Cl)cc1)C(C(=O)N1CCc2ccccc2C1)n1ccccc1=O (centres undefined)	-0.68
O=C1CC(N2CCN(c3ccccc3O)CC2)C(=O)N1c1ccccc1F (centres undefined)	2.3
CC1=C(C(=O)OCCOC(C)C)C(c2ccc(C)o2)C2=C(CCCC2=O)N1 (centres undefined)	-0.28
